Laboratory results: PubChem BioAssay AID1159580 (chemical genetic matrix, 2015)
Where “and” joins values, the source holds several entries; their conditions need not be identical. Equal entries are not always repeated. Screen size: about 5,500 compounds; about 2,000 (36%) were called active. Roughly 18% stayed inconclusive and do not appear here. This is one part of the list. Values without a mark were called inactive. No stated cut-off is given here; in the data, active means normalized growth mostly below about 0.91 (no sharp cut-off); inconclusive means no clear call, values can overlap the other calls; inactive means mostly above about 0.92.

Assay: chemical genetic growth profiling, strain panel (AID 1159580);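 further: tested at 20 µM; growth read once vehicle control cultures reached saturation at 30 °C; 1 = growth at the plate median or of vehicle wells; lower values mean less growth of the strain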
Settings: S. cerevisiae deletion strains, growth OD

Question: Which normalized growth (locus YAL013W, strain DEP1, hits give low values) does the source give for `COC(=O)NC(=S)Nc1ccccc1NC(=S)NC(=O)OC` here?
Answer: 1

Question: What about the normalized growth (locus YAL021C, strain ccr4, hits give low values) of the same compound?
Answer: 0.92

Question: What about the normalized growth (locus YAL026C, strain drs2, hits give low values) of the same compound?
Answer: 0.975

Question: What about the normalized growth (locus YAL030W, strain snc1, hits give low values) of the same compound?
Answer: 0.986

Question: And the normalized growth (locus YBL061C, strain skt5, hits give low values)?
Answer: 0.99

Question: What about the normalized growth (locus YBR009C, strain hhf1, hits give low values) of the same compound?
Answer: 0.973

Question: What about the normalized growth (locus YBR021W, strain FUR4, hits give low values) of the same compound?
Answer: 1.02

Question: And the normalized growth (locus YBR023C, strain chs3, hits give low values)?
Answer: 0.966

Question: And the normalized growth (locus YBR171W, strain sec66, hits give low values)?
Answer: 0.974

Question: And the normalized growth (locus YBR229C, strain ROT2, hits give low values)?
Answer: 1

Question: What about the normalized growth (locus YBR231C, strain swc5, hits give low values) of the same compound?
Answer: 1

Question: What about the normalized growth (locus YBR279W, strain paf1, hits give low values) of the same compound?
Answer: 0.983

Question: And the normalized growth (locus YCL011C, strain gbp2, hits give low values)?
Answer: 0.978

Question: What about the normalized growth (locus YCL016C, strain dcc1, hits give low values) of the same compound?
Answer: 0.974

Question: What about the normalized growth (locus YCL029C, strain bik1, hits give low values) of the same compound?
Answer: 1.03

Question: And the normalized growth (locus YCL069W, strain vba3, hits give low values)?
Answer: 0.978

Question: What about the normalized growth (locus YCR088W, strain abp1, hits give low values) of the same compound?
Answer: 0.975

Question: What about the normalized growth (locus YDL005C, strain med2, hits give low values) of the same compound?
Answer: 0.963

Question: What about the normalized growth (locus YDL035C, strain GPR1, hits give low values) of the same compound?
Answer: 0.992

Question: What about the normalized growth (locus YDL040C, strain nat1, hits give low values) of the same compound?
Answer: 0.973

Question: And the normalized growth (locus YDL074C, strain BRE1, hits give low values)?
Answer: 1.03

Question: What about the normalized growth (locus YDL101C, strain DUN1, hits give low values) of the same compound?
Answer: 1.02

Question: And the normalized growth (locus YDL134C, strain PPH21, hits give low values)?
Answer: 1

Question: And the normalized growth (locus YDL185W, strain tfp1, hits give low values)?
Answer: 1

Question: What about the normalized growth (locus YDL192W, strain arf1, hits give low values) of the same compound?
Answer: 1.01

Question: What about the normalized growth (locus YDR001C, strain nth1, hits give low values) of the same compound?
Answer: 0.976

Question: What about the normalized growth (locus YDR069C, strain doa4, hits give low values) of the same compound?
Answer: 0.909

Question: And the normalized growth (locus YDR101C, strain arx1, hits give low values)?
Answer: 1.01

Question: And the normalized growth (locus YDR137W, strain rgp1, hits give low values)?
Answer: 0.945

Question: What about the normalized growth (locus YDR150W, strain NUM1, hits give low values) of the same compound?
Answer: 0.996

Question: What about the normalized growth (locus YDR159W, strain sac3, hits give low values) of the same compound?
Answer: 0.969

Question: And the normalized growth (locus YDR162C, strain NBP2, hits give low values)?
Answer: 1.01

Question: And the normalized growth (locus YDR195W, strain ref2)?
Answer: 1.04

Question: And the normalized growth (locus YDR297W, strain sur2, hits give low values)?
Answer: 0.984

Question: And the normalized growth (locus YDR318W, strain mcm21, hits give low values)?
Answer: 1.02

Question: And the normalized growth (locus YDR334W, strain swr1, hits give low values)?
Answer: 0.972

Question: And the normalized growth (locus YDR335W, strain msn5, hits give low values)?
Answer: 0.97

Question: And the normalized growth (locus YDR388W, hits give low values)?
Answer: 1.02

Question: What about the normalized growth (locus YDR392W, strain spt3, hits give low values) of the same compound?
Answer: 0.724 (active)

Question: And the normalized growth (locus YDR502C, strain sam2, hits give low values)?
Answer: 0.993

Question: What about the normalized growth (locus YEL003W, strain gim4, hits give low values) of the same compound?
Answer: 0.959

Question: What about the normalized growth (locus YEL037C, strain rad23, hits give low values) of the same compound?
Answer: 0.973

Question: And the normalized growth (locus YEL061C, strain CIN8 (second series), hits give low values)?
Answer: 0.979

Question: What about the normalized growth (locus YEL061C, strain CIN8, hits give low values) of the same compound?
Answer: 0.996

Question: And the normalized growth (locus YER015W, strain faa2, hits give low values)?
Answer: 0.981

Question: And the normalized growth (locus YER016W, strain bim1, hits give low values)?
Answer: 0.963

Question: What about the normalized growth (locus YER110C, hits give low values) of the same compound?
Answer: 1.02

Question: And the normalized growth (locus YER111C, strain swi4, hits give low values)?
Answer: 0.958

Question: What about the normalized growth (locus YER155C, strain BEM2 (second series), hits give low values) of the same compound?
Answer: 0.753 (active)

Question: What about the normalized growth (locus YER155C, strain BEM2, hits give low values) of the same compound?
Answer: 1.01

Question: And the normalized growth (locus YER167W, strain BCK2, hits give low values)?
Answer: 0.977

Question: What about the normalized growth (locus YFR010W, strain ubp6, hits give low values) of the same compound?
Answer: 0.984

Question: What about the normalized growth (locus YGL078C, strain dbp3, hits give low values) of the same compound?
Answer: 0.982

Question: What about the normalized growth (locus YGL086W, strain mad1, hits give low values) of the same compound?
Answer: 0.997

Question: What about the normalized growth (locus YGL167C, strain pmr1, hits give low values) of the same compound?
Answer: 0.976

Question: And the normalized growth (locus YGL173C, strain kem1, hits give low values)?
Answer: 0.985

Question: What about the normalized growth (locus YGL227W, strain vid30, hits give low values) of the same compound?
Answer: 0.977

Question: And the normalized growth (locus YGL240W, strain doc1, hits give low values)?
Answer: 0.972

Question: What about the normalized growth (locus YGL248W, strain PDE1, hits give low values) of the same compound?
Answer: 1.01

Question: What about the normalized growth (locus YGL253W, strain hxk2, hits give low values) of the same compound?
Answer: 1

Question: What about the normalized growth (locus YGR078C, strain PAC10, hits give low values) of the same compound?
Answer: 0.996

Question: What about the normalized growth (locus YGR135W, strain pre9, hits give low values) of the same compound?
Answer: 1

Question: And the normalized growth (locus YGR229C, strain SMI1, hits give low values)?
Answer: 0.986

Question: And the normalized growth (locus YGR252W, strain gcn5, hits give low values)?
Answer: 0.981

Question: And the normalized growth (locus YHR013C, strain ard1, hits give low values)?
Answer: 0.886

Question: What about the normalized growth (locus YHR027C, strain rpn1, hits give low values) of the same compound?
Answer: 0.985

Question: What about the normalized growth (locus YHR030C, strain SLT2, hits give low values) of the same compound?
Answer: 0.997 and 0.983

Question: What about the normalized growth (locus YHR079C, strain IRE1 (second series), hits give low values) of the same compound?
Answer: 1.02

Question: What about the normalized growth (locus YHR079C, strain IRE1, hits give low values) of the same compound?
Answer: 0.938

Question: And the normalized growth (locus YHR094C, strain hxt1, hits give low values)?
Answer: 1.01

Question: And the normalized growth (locus YHR129C, strain ARP1, hits give low values)?
Answer: 1.01

Question: What about the normalized growth (locus YHR142W, strain chs7, hits give low values) of the same compound?
Answer: 0.943

Question: What about the normalized growth (locus YHR200W, strain rpn10, hits give low values) of the same compound?
Answer: 1.01

Question: What about the normalized growth (locus YIL066C, strain RNR3, hits give low values) of the same compound?
Answer: 1.01

Question: And the normalized growth (locus YIL073C, strain SPO22, hits give low values)?
Answer: 0.999

Question: And the normalized growth (locus YIL125W, strain kgd1, hits give low values)?
Answer: 0.998

Question: And the normalized growth (locus YIR030C, strain dcg1, hits give low values)?
Answer: 1.02

Question: What about the normalized growth (locus YJL092W, strain hpr5, hits give low values) of the same compound?
Answer: 0.977

Question: What about the normalized growth (locus YJL095W, strain BCK1 (second series), hits give low values) of the same compound?
Answer: 0.978

Question: What about the normalized growth (locus YJL095W, strain BCK1, hits give low values) of the same compound?
Answer: 1.04 and 0.967

Question: And the normalized growth (locus YJL115W, strain asf1, hits give low values)?
Answer: 0.966

Question: And the normalized growth (locus YJL129C, strain trk1, hits give low values)?
Answer: 0.939

Question: And the normalized growth (locus YJL134W, strain LCB3, hits give low values)?
Answer: 1

Question: And the normalized growth (locus YJL154C, strain vps35, hits give low values)?
Answer: 0.963

Question: What about the normalized growth (locus YJL164C, strain tpk1, hits give low values) of the same compound?
Answer: 0.965

Question: What about the normalized growth (locus YJL166W, strain qcr8, hits give low values) of the same compound?
Answer: 0.979

Question: And the normalized growth (locus YJL168C, strain set2, hits give low values)?
Answer: 1.02

Question: And the normalized growth (locus YJL187C, strain SWE1 (second series), hits give low values)?
Answer: 1.04

Question: What about the normalized growth (locus YJL187C, strain SWE1, hits give low values) of the same compound?
Answer: 0.986

Question: And the normalized growth (locus YJR043C, strain POL32, hits give low values)?
Answer: 1.04

Question: What about the normalized growth (locus YJR066W, strain TOR1, hits give low values) of the same compound?
Answer: 0.87
